The record followed here is PubChem BioAssay.

Assay [1] deals with Human papillomavirus type 1a protein E7 (residues 44-93). Briefly: small molecules binding HPV E7 44-93 – biochemical, small-molecule microarray, residues 44-93, 635 nm fluorescence, primary screen (AID 1108).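 Further: E7 fragment applied at 1 µg/mL in TBST for 1 h at 4 C; score combines spot fluorescence with its signal to noise ratio.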 To be noted: fluorescence 635 nm, higher = more signal.
A short description of assay [2]: hepatitis C replication reporter changes, two-sided – Huh7 cells, luciferase reporter, HCV replication inhibitor project, primary screen (AID 1109).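 Further: huh7 hepatoma cells harbouring a luciferase neomycin HCV replicon reporter; luciferase luminescence as measure of HCV replicon replication; test concentration not given here.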 The note with it: Huh7 HCV replicon luciferase reporter, 48 h; higher = more signal. (In a reporter assay the amount or activity of a reporter protein is the signal.)
In assay [3] the target is Left-right determination factor 2 (Homo sapiens) (UniProt O00292). Briefly: small molecules binding LEFTY2 protein – biochemical, small-molecule microarray, 635 nm fluorescence scan, primary screen (AID 1110). The note with it: higher = more signal.
Assay [4] has as its target Calmodulin-1 (Homo sapiens) (UniProt P0DP23). As to the kind of experiment: small molecules binding calmodulin-1 with EGTA – biochemical, small-molecule microarray, Cy5-labelled CALM1, profiling panel (AID 1111).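 Further: labelled calmodulin applied in Tris saline Tween buffer holding calcium plus EGTA and DTT.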 To be noted: Cy5-CALM1 binding fluorescence, higher = more signal.
The target is the same in assay [5]. Briefly: small molecules binding Ca-loaded calmodulin-1 – biochemical, small-molecule microarray, Cy5-labelled CALM1, plus calcium, artefact control for SMM control-protein annotation, profiling panel (AID 1112).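 Further: score merges spot fluorescence with signal to noise from triplicate slides.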 The note with it: Cy5-CALM1 binding fluorescence, higher = more signal.
A short description of assay [6]: probe aWnt5a binding to arrayed compounds – biochemical, biotinylated probe, 635/667 nm fluorescence, primary screen (AID 1113).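 Further: score merges 667 nm fluorescence intensity with signal-to-noise per printed feature.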 To be noted: small-molecule microarray, higher = more signal.
Assay [7] can be described thus: probe aShh binding to arrayed compounds – biochemical, biotinylated probe, 635/667 nm fluorescence, primary screen (AID 1114).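 Further: probe is biotin-labelled aShh protein from a stem cell growth factor screen; measures binding of labelled protein to compounds printed on the slide; score merges feature fluorescence at 667 nm with signal-to-noise.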 The note with it: small-molecule microarray, higher = more signal.
A short description of assay [8]: probe aNog binding to arrayed compounds – biochemical, biotinylated probe, 635/667 nm fluorescence, primary screen (AID 1115).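 Further: probe is biotinylated aNog protein used at 0.15 µg/mL for 1 h at 4 C; z-score combines 667 nm fluorescence of each spot with its signal to noise.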 The note with it: small-molecule microarray, higher = more signal.
The target of assay [9] is Torsin-1A-interacting protein 1 (Homo sapiens) (UniProt Q5JTV8). Briefly: compound microarray binding of lysate hLAP1 – cell lysate, small-molecule microarray, COS7 lysate, 635/667 nm fluorescence, primary screen (AID 1116). To be noted: 635 nm fluorescence, higher = more signal.
Assay [10] concerns the target Alpha-bungarotoxin (Bungarus multicinctus) (UniProt P60615). Briefly: compounds binding labelled alpha-BTX control protein – biochemical, small-molecule microarray, Alexa647 label, 635/667 nm fluorescence, artefact control for SMM control protein annotation, profiling panel (AID 1117). The note with it: alpha-BTX-A647 binding fluorescence, higher = more signal.
Another assay has as its target Albumin (Bos taurus) (UniProt P02769). Briefly: compounds binding labelled BSA control protein – biochemical, small-molecule microarray, Alexa647 label, 635/667 nm fluorescence, artefact control for SMM control protein annotation, profiling panel (AID 1118).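 Further: score merges 667 nm emission intensity and signal-to-noise per printed compound spot.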 The note with it: BSA-A647 binding, fluorescence 635 nm, higher = more signal.
The nature of assay [11]: probe aXIP binding to arrayed compounds – biochemical, NeuroSMM set, 635/667 nm fluorescence, primary screen (AID 1119).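 Further: probe is the protein aXip251-270 applied at 1 µg/mL to compound-printed slides; binding of probe to printed compounds measured as 667 nm fluorescence plus signal to noise.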 To be noted: small-molecule microarray, higher = more signal, called active from +8 up or from −8 down.
The nature of assay [12]: probe aNOTCH3 binding on compound microarray – biochemical, small-molecule microarray, 635/667 nm fluorescence, primary screen (AID 1120).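 Further: probe is a biotin-tagged antibody raised against NOTCH3 rather than NOTCH3 protein; score merges spot fluorescence near 667 nm with spot signal to noise.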 The note with it: higher = more signal.
The nature of assay [13]: probe aNOTCH2 binding on compound microarray – biochemical, small-molecule microarray, 635/667 nm fluorescence, primary screen (AID 1121).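 Further: score merges feature fluorescence read at 667 nm with its signal to noise.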 To be noted: higher = more signal.
For assay [14], the target named is Carbonic anhydrase 2 (Homo sapiens) (UniProt P00918). As to the kind of experiment: compounds binding carbonic anhydrase 2 – biochemical, small-molecule microarray, Alexa647-labelled CAII, profiling panel (AID 1122). To be noted: CAII-A647 binding fluorescence, higher = more signal.
Assay [15] can be described thus: COS7 lysate on small-molecule microarray, probe aHis, 635 nm (AID 1123).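 Further: z-score combines 667nm fluorescence intensity with signal-to-noise per printed compound spot.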 To be noted: COS7 cell lysate, fluorescence, higher = more signal.
A short description of assay [16]: probe aLAP1 signal on lysate-treated microarray – cell lysate, small-molecule microarray, COS7 lysate, primary screen (AID 1124).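 Further: lysate comes from COS7 cells expressing LAP1 and is applied at 0.3 µg/mL; score merges spot fluorescence near 667 nm with signal-to-noise over triplicate slides.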 The note with it: probe aLAP1, fluorescence, higher = more signal.
The next assay relates to Sam68 (KHDRBS1). As to the kind of experiment: compounds binding KHDRBS1 protein – biochemical, small-molecule microarray, 635 nm fluorescence, primary screen (AID 1125).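 Further: score merges 667 nm channel intensity with signal to noise over triplicate slides.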 To be noted: higher = more signal.
For assay [17], the system named is Chordin-like protein 2 (CHRDL2). As to the kind of experiment: compounds binding chordin-like 2 – biochemical, small-molecule microarray, 635 nm fluorescence, primary screen (AID 1126).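 Further: printed compound slides probed with Chrdl2 protein at 4 µg/mL for 1 h at 4 C; score merges 667 nm emission intensity with signal to noise over three replicate slides.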 To be noted: fluorescence 635 nm, higher = more signal.
The target in assay [18] is Concanavalin-A (Canavalia ensiformis) (UniProt P02866). Briefly: compounds binding concanavalin A lectin – biochemical, small-molecule microarray, Alexa647 label, 635 nm, artefact control for SMM control protein annotation, primary screen (AID 1127).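 Further: z combines 667 nm emission intensity with signal-to-noise across three replicate slides.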 To be noted: ConA-A647 binding fluorescence, higher = more signal.

Active and inactive are the calls of the source.

Chain of Left-right determination factor 2 (Homo sapiens) (O00292 whole entry, looked up): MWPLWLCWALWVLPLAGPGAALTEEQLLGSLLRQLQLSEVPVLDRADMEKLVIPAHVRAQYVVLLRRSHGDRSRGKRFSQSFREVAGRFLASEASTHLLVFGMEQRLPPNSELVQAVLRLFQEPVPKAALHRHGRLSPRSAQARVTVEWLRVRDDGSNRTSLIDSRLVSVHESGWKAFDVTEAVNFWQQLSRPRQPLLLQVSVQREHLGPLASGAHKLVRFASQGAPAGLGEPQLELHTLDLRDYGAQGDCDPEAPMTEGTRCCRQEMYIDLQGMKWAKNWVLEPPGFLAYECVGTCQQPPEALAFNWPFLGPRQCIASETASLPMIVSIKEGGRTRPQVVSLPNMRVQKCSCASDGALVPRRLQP
Chain of Torsin-1A-interacting protein 1 (Homo sapiens) (Q5JTV8 whole entry, looked up): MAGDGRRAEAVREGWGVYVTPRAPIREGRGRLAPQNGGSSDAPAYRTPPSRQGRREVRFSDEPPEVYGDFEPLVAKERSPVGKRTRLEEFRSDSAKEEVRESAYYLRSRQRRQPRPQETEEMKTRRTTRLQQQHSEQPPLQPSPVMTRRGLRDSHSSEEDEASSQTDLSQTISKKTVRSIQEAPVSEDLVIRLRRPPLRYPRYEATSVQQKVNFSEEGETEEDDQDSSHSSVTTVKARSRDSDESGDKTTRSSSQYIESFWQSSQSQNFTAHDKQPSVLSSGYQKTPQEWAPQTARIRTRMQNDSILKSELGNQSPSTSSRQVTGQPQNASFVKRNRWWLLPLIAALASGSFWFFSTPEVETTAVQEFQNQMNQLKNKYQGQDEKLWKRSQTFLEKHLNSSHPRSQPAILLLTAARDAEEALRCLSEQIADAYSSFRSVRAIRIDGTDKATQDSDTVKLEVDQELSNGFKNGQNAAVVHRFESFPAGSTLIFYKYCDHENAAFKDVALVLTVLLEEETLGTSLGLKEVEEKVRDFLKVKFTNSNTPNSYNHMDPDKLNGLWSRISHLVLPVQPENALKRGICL
Chain of Albumin (Bos taurus) (P02769 whole entry, looked up): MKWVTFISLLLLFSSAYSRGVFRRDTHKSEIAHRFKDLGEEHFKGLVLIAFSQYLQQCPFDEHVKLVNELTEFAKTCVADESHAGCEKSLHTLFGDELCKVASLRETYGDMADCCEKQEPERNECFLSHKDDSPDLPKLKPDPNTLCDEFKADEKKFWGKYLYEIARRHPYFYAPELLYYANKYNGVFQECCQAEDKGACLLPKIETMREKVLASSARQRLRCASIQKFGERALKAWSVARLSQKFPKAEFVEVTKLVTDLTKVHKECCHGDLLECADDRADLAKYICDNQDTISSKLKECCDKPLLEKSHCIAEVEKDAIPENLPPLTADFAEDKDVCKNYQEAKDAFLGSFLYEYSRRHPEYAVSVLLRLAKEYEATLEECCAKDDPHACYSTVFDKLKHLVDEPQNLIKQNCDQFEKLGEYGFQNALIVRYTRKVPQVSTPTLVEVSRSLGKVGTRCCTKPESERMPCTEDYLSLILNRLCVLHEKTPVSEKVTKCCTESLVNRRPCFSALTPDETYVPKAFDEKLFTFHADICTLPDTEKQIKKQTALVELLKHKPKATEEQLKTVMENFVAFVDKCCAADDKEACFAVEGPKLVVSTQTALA
Chain of Alpha-bungarotoxin (Bungarus multicinctus) (P60615 whole entry, looked up): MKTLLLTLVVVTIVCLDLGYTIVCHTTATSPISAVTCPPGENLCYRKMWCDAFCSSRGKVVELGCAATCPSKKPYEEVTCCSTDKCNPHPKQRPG
Chain of Concanavalin-A (Canavalia ensiformis) (P02866 whole entry, looked up): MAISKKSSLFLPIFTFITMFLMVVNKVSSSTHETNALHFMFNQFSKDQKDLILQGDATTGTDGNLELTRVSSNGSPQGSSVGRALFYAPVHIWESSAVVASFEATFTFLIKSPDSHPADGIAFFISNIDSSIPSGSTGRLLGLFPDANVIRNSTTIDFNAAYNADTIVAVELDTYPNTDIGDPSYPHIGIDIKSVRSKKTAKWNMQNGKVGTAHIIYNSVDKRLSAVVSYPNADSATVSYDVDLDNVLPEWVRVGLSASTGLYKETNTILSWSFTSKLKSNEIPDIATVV

In the case of `CC(C)NC(=O)[C@@]1(Cc2ccccc2I)c2ccccc2C(=O)N(C2CCCCC2)[C@H]1c1ccc(CO)cc1`, the composite z-score in assay [1] is 1.46; in assay [3], 0.398; in assay [4], 1.48; in assay [5] it was 0.458; in assay [6], -0.0792; in assay [7], 0.448. In addition, the composite z-score in assay [8] turned out to be 0.982; in [9] it was 0.977; in [10] it was 1.32; with Albumin (Bos taurus), 0.965; in assay [12] it was 0.233; in [13], 0.076. For the same molecule, the composite z-score in assay [14] amounted to 0.312; in assay [15] it was 2.55; in [16] it was 0.429; in the assay with Sam68 (KHDRBS1), 1.31; in assay [17] it was 0.127; in assay [18], 1.1. Further, the z-score in assay [2] was -1.21. For the same molecule, the composite Z-score in assay [11] is 0.256 (inactive).

In the case of `COCCOC(=O)N1C(=O)[C@@]2(c3cc(C#CC4=CCCCC4)ccc31)[C@H](c1ccc(O)cc1)N1[C@H](c3ccccc3)[C@H](c3ccccc3)OC(=O)[C@H]1[C@@H]2C(=O)N1CCCCCCC1`, the composite z-score in [1] was 1.29; in [3] it was 0.8; in assay [4], 1.11; in assay [5] it was 0.716; in [6], -0.0732; in [7] it was 0.332. Moreover, the composite z-score in assay [8] is 0.512; in assay [9], 0.691; in assay [10], 1.69; in the assay with Albumin (Bos taurus) it was -0.645; in assay [12], 0.112; in [13], -0.122. Moreover, the composite z-score in assay [14] amounted to 0.425; in assay [15], 0.129; in [16], 0.135; in the assay with Sam68 (KHDRBS1) it was 1.29; in assay [17], 0.729; in assay [18], 1.12. Moreover, the z-score in assay [2] is -0.387. For the same molecule, in assay [11], the composite Z-score is 1.69 (inactive).

Consider `O=C(CS)NCCCCCCNC(=O)[C@@H]1C[C@@H]2C(=O)N[C@@H](Cc3ccccc3)C(=O)N2[C@@H]1c1ccc(O)cc1`, for which the composite z-score in assay [1] is 1.45; in [3], 0.621; in assay [4], 2.31; in assay [5] it was -0.23; in assay [6] it was 0.0179; in [7], -0.177. Further, the composite z-score in assay [8] was -0.443; in [9], 1; in assay [10], 1.7; with Albumin (Bos taurus), -0.318; in assay [12], -0.128; in assay [13], -0.168. In addition, the composite z-score in [14] is 0.636; in assay [15], 2.87; in [16], 1.47; in the assay on Sam68 (KHDRBS1), 1.28; in assay [17] it was 0.976; in assay [18], 0.938. Also, the z-score in assay [2] is -0.144. Besides, the composite Z-score in assay [11] is 1.1 (inactive).

With `CCc1cccc(NC(=O)O[C@H]2[C@H](OC(=O)Nc3ccccc3)[C@@H](OC(=O)Nc3ccccc3)[C@@H](OC)O[C@@H]2CO)c1`, the composite z-score is 1.51 in assay [1]; 0.273 in assay [3]; 1.19 in assay [4]; -0.291 in assay [5]; 0.0267 in assay [6]; 0.19 in assay [7]. Further, the composite z-score in assay [8] was 1.34; in [9], 2.41; in [10], 1.2; with Albumin (Bos taurus), 0.819; in [12], 0.163; in [13] it was -0.0527. The composite z-score in [14] is 0.806; in [15], 2.69; in assay [16], 0.421; in the assay with Sam68 (KHDRBS1), 1.29; in assay [17], -0.061; in assay [18], 1.14. In [2], the z-score is -3.51. The composite Z-score in assay [11] was -0.477 (inactive).

`O=C(NCc1ccccc1)c1ccc(Br)cc1[N+](=O)[O-]`: the composite z-score was -0.0303 in [1]; 0.61 in assay [3]; 0.216 in assay [4]; 0.321 in assay [5]; -0.0462 in [6]; -0.141 in assay [7]. The composite z-score in assay [8] is -0.318; in assay [9] it was 0.0817; in assay [10], 1.29; with Albumin (Bos taurus), 0.311; in assay [12] it was 0.116; in [13], -0.0488. Besides, the composite z-score in assay [14] was 0.727; in assay [15] it was 0.35; in assay [16] it was -0.209; with Sam68 (KHDRBS1) it was 0.604; in [17], 0.446; in assay [18], 0.899. For the same molecule, in assay [2], the z-score was -0.3. Further, the composite Z-score in assay [11] was 0.047 (inactive).

On to `COc1ccc(-c2cc3c(c(-c4ccccc4)n2)[Si](C(C)C)(C(C)C)O[C@H]3c2ccccc2)cn1`, for which the composite z-score is 0.656 in assay [1]; -0.152 in [3]; 0.136 in assay [4]; -0.265 in [5]; -0.0512 in [6]; -0.0626 in assay [7]. The composite z-score in assay [8] was -0.216; in assay [9] it was -0.126; in assay [10], 0.599; with Albumin (Bos taurus) it was 0.843; in assay [12] it was 0.201; in assay [13], -0.0349. For the same molecule, the composite z-score in assay [14] was -0.0177; in assay [15], 0.263; in assay [16], -0.0375; in the assay with Sam68 (KHDRBS1), 0.723; in assay [17] it was 0.288; in assay [18], 0.165. The z-score in assay [2] was -1.4. The composite Z-score in assay [11] is 0.0861 (inactive).

Consider `O=C1c2ccccc2[C@](Cc2ccccc2I)(C(=O)NCc2ccccc2)[C@H](c2ccc(CO)cc2)N1Cc1ccccc1C(F)(F)F`, for which the composite z-score in assay [1] was -0.32; in assay [3], -1.38; in assay [4], -0.027; in assay [5] it was 0.988; in assay [6], -0.148; in assay [7], -0.0146. The composite z-score is 1.06 in assay [8]; -0.08 in assay [9]; -0.442 in assay [10]; 0.609 with Albumin (Bos taurus); -0.253 in assay [12]; -0.11 in assay [13]. For the same molecule, the composite z-score in assay [14] is 0.631; in [15], 1.37; in assay [16], 0.595; in the assay with Sam68 (KHDRBS1), 0.514; in assay [17] it was -1.84; in [18] it was -0.32. Also, the z-score in assay [2] turned out to be 0.344. Moreover, the composite Z-score in assay [11] was -0.342 (inactive).

With `O=C1OCCC/C=C\[C@H]2OC34C=CCN(CCN5CCOCC5)C(=O)[C@H]3N(CCCCCO)C(=O)[C@@H]4C12` (stereo not given in full), the composite z-score in assay [1] was -0.827; in [3], -1.37; in assay [4], -0.725; in assay [5] it was -1.26; in assay [6], -0.226; in assay [7], -0.147. In addition, the composite z-score is -0.356 in assay [8]; -0.849 in assay [9]; -0.918 in assay [10]; -1.22 in the assay with Albumin (Bos taurus); -0.246 in [12]; -0.162 in assay [13]. The composite z-score in [14] is 0.816; in assay [15], -0.687; in assay [16], -0.401; with Sam68 (KHDRBS1), -0.369; in assay [17], -1.15; in assay [18] it was -0.167. For the same molecule, the z-score in assay [2] is -0.953. In addition, the composite Z-score in assay [11] was 1.39 (inactive).

As to `COc1ccc([Si](C)(C)[C@H]2[C@H](CC(=O)N3Cc4ccccc4C[C@H]3CO)O[C@@]3(C(=O)N(Cc4cccc(N5CCOC5=O)c4)c4ccccc43)[C@@H]2C)cc1`, the composite z-score in assay [1] was 0.294; in [3], 0.91; in [4] it was -0.792; in [5] it was -1.13; in assay [6], -0.0731; in assay [7], -0.17. Besides, the composite z-score in assay [8] was 0.232; in [9], 0.473; in assay [10], 0.894; in the assay with Albumin (Bos taurus) it was -0.89; in [12] it was -0.0077; in [13] it was -0.104. For the same molecule, the composite z-score in [14] is 0.574; in assay [15], 0.784; in assay [16] it was 0.0161; in the assay on Sam68 (KHDRBS1) it was 0.847; in assay [17], 1.45; in assay [18] it was 0.791. Moreover, the z-score in [2] is -3.42. The composite Z-score in [11] was 0.55 (inactive).
